Values joined by “and” are separate entries in the source; they are usually repeats but may differ in a detail not shown here. Identical values can stand only once. Inconclusive results are not listed. A structure can be active in one record and inactive in another. Active and inactive are the calls of the source. Calls follow the shape of the dose curve; as a rule, active = well fitted inhibition curve with a large enough effect in the repeat runs; inconclusive = weak or mixed curves; inactive = no such curve, though single readings can be large or run the other way.
Each molecule was assayed against Cytochrome P450 2C19 (Homo sapiens) (UniProt P33261) (assay: Cytochrome P450 Family 2 Subfamily C Member 19 (CYP2C19) small molecule antagonists: luciferase reporter qHTS assay (AID 1671197; also: nearly all actives have a fitted effect of over 65% in size)). Conditions: P450-Glo CYP2C19 enzyme, luciferin luminescence, 1 h; series mostly up to 115 µM; activity change, negative = inhibition: at the top concentration.
Excerpt: National Center for Advancing Translational Sciences [NCATS]
U.S. Environmental Protection Agency [EPA]
National Institutes of Environmental Health Sciences [NIEHS]
National Toxicology Program [NTP]
U.S. Food and Drug Administration [FDA]
Cytochrome P450 (CYP) enzymes are membrane-bound hemeproteins that play a key role in metabolism of drugs and xenobiotics. Evaluation of the effect of chemicals on CYP isozymes is useful to minimize the adverse drug reactions and toxicities in drug development process. Tox21 chemicals were tested for their effect on CYP enzyme activities by using P450-Glo (TM) screening systems (Promega Corporation, Madison, WI). These systems provide a luminescent method containing proluciferin substrates and are converted to luciferin products by CYP isozymes. The luciferin products formed are detected with a luciferin detection reagent, and the amount of light produced is proportional to CYP activity. P450-Glo (TM) CYP2C19 screening system (Catalog. No. V9880) was used to detect the compounds that interfere in CYP2C19 activity. The positive control compound used for CYP2C19 assay is ketoconazole (Sigma-Aldrich, St. Louis, MO).
Tox21 Assay Protocol Summary:
Two ul of enzyme-substrate mix was dispensed into medium binding white/solid 1536-well plates (Greiner Bio-One North America Inc., Monroe, NC) using a BioRaptr Flying Reagent Dispenser (FRD, Beckman Coulter, Brea, CA). Compounds dissolved in DMSO and positive control (ketoconazole) were transferred to the assay plates at 23 nl using a Pintool station (Wako, San Diego, CA). The assay plates were incubated at room temperature for 10 min. Then 2 ul of NADPH regeneration solution was added to each well of the assay plates using an FRD and incubated at 37C for 1 h. The reaction was stopped by adding 4 ul of detection reagent using an FRD and after 20 min incubation at room temperature the luminescence signal was measured using a ViewLux plate reader (Perkin Elmer, Shelton, CT). Data were expressed as relative luminescence units.
% is scaled to controls: 0 for no effect and ±100 for the full control effect; potency is read from the fitted curve at half-maximal effect.

Cytochrome P450 2C19 (Homo sapiens), sequence (P33261 whole entry, looked up): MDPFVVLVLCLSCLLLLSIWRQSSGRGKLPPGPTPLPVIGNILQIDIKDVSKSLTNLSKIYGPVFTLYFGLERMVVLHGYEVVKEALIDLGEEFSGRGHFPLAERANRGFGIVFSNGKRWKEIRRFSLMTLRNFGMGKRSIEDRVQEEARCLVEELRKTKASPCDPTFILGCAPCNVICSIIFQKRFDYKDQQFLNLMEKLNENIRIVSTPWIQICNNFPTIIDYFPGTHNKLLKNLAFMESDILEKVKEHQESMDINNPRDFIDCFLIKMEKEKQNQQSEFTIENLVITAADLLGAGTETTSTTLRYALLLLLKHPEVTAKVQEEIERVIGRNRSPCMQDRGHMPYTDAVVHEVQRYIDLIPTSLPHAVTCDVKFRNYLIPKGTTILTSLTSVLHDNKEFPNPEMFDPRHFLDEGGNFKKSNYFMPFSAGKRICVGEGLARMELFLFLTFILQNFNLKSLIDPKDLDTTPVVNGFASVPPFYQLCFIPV

Structure (SMILES)	Potency	activity change, negative = inhibition
Cc1cc(O)ccc1Cl	25.6 µM (active) and inactive	–
Sc1ccccc1	18.1 µM (active) and 40.1 µM (active)	–
O=C(O)Cc1ccccc1	–	25.3% [at 52.9 µM] (inactive)
O=[N+]([O-])c1cc([As](=O)(O)O)ccc1O	inactive	–
C=CCN=C=S	40.8 µM (active) and inactive	–
C[C@H]1C(=O)O[C@@H]2CCN3CC=C(COC(=O)[C@](C)(O)[C@]1(C)O)[C@H]23	inactive	–
C=C(C)C(=O)OCC(CC)CCCC (stereo not given)	40.7 µM (active) and inactive	–
CNC(=O)Oc1cccc2ccccc12	35.3 µM (active) and 63.3 µM (active) and 17.4 µM (active)	–
Cc1ccc(O)c(C)c1	–	-23.2% (inactive)
CCOP(=S)(OCC)Oc1ccc([N+](=O)[O-])cc1	128 nM (active) and 109 nM (active)	–
ClCCOCCCl	inactive	–
COP(=S)(OC)SCN1C(=O)c2ccccc2C1=O	715 nM (active) and 710 nM (active) and 436 nM (active)	–
CN(C)C(=O)C(c1ccccc1)c1ccccc1	70.9 µM (active)	–
CNc1cnn(-c2cccc(C(F)(F)F)c2)c(=O)c1Cl	6.85 µM (active) and 31.7 µM (active)	–
O=C(O)C1C(C(=O)O)C2(Cl)C(Cl)=C(Cl)C1(Cl)C2(Cl)Cl (stereo not given)	inactive	–
c1ccc2c(c1)CCCC2	inactive	–
Cc1cccc(C)c1NC(=O)CN1CCCC1=O	inactive	–
CNC(=O)O/N=C/C(C)(C)SC	40.3 µM (active) and inactive	–
O=C/C=C/c1ccccc1	inactive and 79.6 µM (active)	–
N#CN=C(N)N	–	10.8% (inactive)

Structure (SMILES)	Potency	activity change, negative = inhibition
CSc1nnc(C(C)(C)C)c(=O)n1N	inactive	–
N#Cc1ccccn1	inactive and 71 µM (active)	–
Cc1ccc(N=C=O)cc1N=C=O	36.5 µM (active) and 10 µM (active) and inactive	–
CC(C)(C)C(=O)CCl	–	-26.7% (inactive)
CCOC(=O)CC(SP(=O)(OC)OC)C(=O)OCC (stereo not given)	53.6 µM (active)	–
CC[N+](=O)[O-]	72.5 µM (active) and inactive	–
CC(C)CCCCCCOC(=O)c1ccccc1C(=O)OCCCCCCC(C)C	71 µM (active)	–
Cl/C=C/Cl	inactive	–
O=C(O)CCCc1ccc(N(CCCl)CCCl)cc1	inactive	–
[N-]=[N+]=CC(=O)OC[C@H](N)C(=O)O	inactive	–
COC(=O)Nc1cccc(OC(=O)Nc2cccc(C)c2)c1	35.6 µM (active)	–
ClC(Cl)c1ccccc1	40.6 µM (active) and inactive	–
CCCOC(=O)c1ccccc1C(=O)OCCC	8.09 µM (active) and 8.94 µM (active)	–
Cc1cccc(C)c1N	–	-26.6% (inactive)
CNC(=O)O/N=C/C(C)(C)S(C)(=O)=O	–	-12.7% (inactive)
Cc1cccc(N)c1	7.99 µM (active) and 45.1 µM (active) and 39.9 µM (active)	–
Cc1ccc(N)cc1	35.8 µM (active) and 38.6 µM (active) and 31.7 µM (active)	–
CN(C)CCC#N	–	5.62% (inactive)
C[C@]12CC[C@H](O)CC1=CC[C@@H]1[C@@H]2CC[C@]2(C)C(=O)CC[C@@H]12	79.7 µM (active) and 71 µM (active) and inactive	–
CNC(=O)O/N=C/C(C)(C)S(C)=O (stereo not given)	–	27.7% (inactive)

From PubChem BioAssay (Tox21)
